Experimental data taken from PubChem BioAssay AID1159580 (chemical genetic matrix, 2015).
Out of some 5,500 compounds screened, about 2,000 (36%) were called active. Not shown: some 18% with an inconclusive outcome. Rule as the data show it: active = normalized growth mostly below about 0.91 (no sharp cut-off); inconclusive = no clear call, values can overlap the other calls; inactive = mostly above about 0.92. The list shows a part of the results.

Assay: chemical genetic growth profiling, strain panel (AID 1159580);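 also: tested at 20 µM; growth read once vehicle control cultures reached saturation at 30 °C; 1 = growth at the plate median or of vehicle wells; lower values mean less growth of the strain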
Conditions: growth OD

Measured: normalized growth

CC(=O)O[C@H]1C[C@@]2(C)[C@@H](C[C@@H](O)C3[C@]2(C)CC[C@H]2[C@H](C)[C@H](O)CC[C@]32C)/C1=C(/CCC=C(C)C)C(=O)O (some centres undefined)
inactive: S. cerevisiae deletion strains, locus YJL187C, strain SWE1 (second series), stronger effect = lower value 1.01 | S. cerevisiae deletion strains, locus YJL187C, strain SWE1, stronger effect = lower value 1.04 | S. cerevisiae deletion strains, locus YJR043C, strain POL32, stronger effect = lower value 1 | S. cerevisiae deletion strains, locus YJR066W, strain TOR1, stronger effect = lower value 0.983 | S. cerevisiae deletion strains, locus YKL009W, strain mrt4, stronger effect = lower value 0.99 | S. cerevisiae deletion strains, locus YKL068W, stronger effect = lower value 1.01 | S. cerevisiae deletion strains, locus YKL085W, strain MDH1 (second series), stronger effect = lower value 0.997 | S. cerevisiae deletion strains, locus YKL085W, strain MDH1, stronger effect = lower value 0.997 | S. cerevisiae deletion strains, locus YKL160W, strain elf1, stronger effect = lower value 1.07 | S. cerevisiae deletion strains, locus YKL190W, strain CNB1, stronger effect = lower value 1.01 | S. cerevisiae deletion strains, locus YKR001C, strain vps1, stronger effect = lower value 1.03 | S. cerevisiae deletion strains, locus YKR026C, strain gcn3, stronger effect = lower value 1.01 | S. cerevisiae deletion strains, locus YKR091W, strain srl3, stronger effect = lower value 1.03 | S. cerevisiae deletion strains, locus YLL001W, strain dnm1, stronger effect = lower value 1.04 | S. cerevisiae deletion strains, locus YLL026W, stronger effect = lower value 1.02 | S. cerevisiae deletion strains, locus YLL041C, strain sdh2, stronger effect = lower value 1.02 | S. cerevisiae deletion strains, locus YLR027C, strain aat2, stronger effect = lower value 1.01 | S. cerevisiae deletion strains, locus YLR039C, strain RIC1, stronger effect = lower value 0.996 | S. cerevisiae deletion strains, locus YLR058C, strain SHM2, stronger effect = lower value 1.04 | S. cerevisiae deletion strains, locus YLR102C, strain apc9, stronger effect = lower value 1.02 | S. cerevisiae deletion strains, locus YLR113W, strain HOG1, stronger effect = lower value 0.957 | S. cerevisiae deletion strains, locus YLR221C, strain rsa3, stronger effect = lower value 1.06 | S. cerevisiae deletion strains, locus YLR258W, strain gsy2, stronger effect = lower value 1.03 | S. cerevisiae deletion strains, locus YLR262C, strain YPT6 (second series), stronger effect = lower value 0.991 | S. cerevisiae deletion strains, locus YLR262C, strain YPT6, stronger effect = lower value 0.997 | S. cerevisiae deletion strains, locus YLR268W, strain sec22, stronger effect = lower value 1.01 | S. cerevisiae deletion strains, locus YLR320W, strain mms22, stronger effect = lower value 1.06 | S. cerevisiae deletion strains, locus YLR330W, strain CHS5, stronger effect = lower value 1.01 | S. cerevisiae deletion strains, locus YLR342W, strain FKS1 (second series), stronger effect = lower value 1.03 | S. cerevisiae deletion strains, locus YLR342W, strain FKS1, stronger effect = lower value 1.04 | S. cerevisiae deletion strains, locus YLR357W, strain rsc2, stronger effect = lower value 1.1 | S. cerevisiae deletion strains, locus YLR370C, strain arc18, stronger effect = lower value 1.03 | S. cerevisiae deletion strains, locus YLR371W, strain rom2, stronger effect = lower value 1.01 | S. cerevisiae deletion strains, locus YLR384C, strain iki3, stronger effect = lower value 1.04 | S. cerevisiae deletion strains, locus YLR418C, strain cdc73, stronger effect = lower value 1.05 | S. cerevisiae deletion strains, locus YML016C, strain PPZ1, stronger effect = lower value 1 | S. cerevisiae deletion strains, locus YML032C, strain rad52, stronger effect = lower value 1.02 | S. cerevisiae deletion strains, locus YML120C, strain ndi1, stronger effect = lower value 1.05 | S. cerevisiae deletion strains, locus YML124C, strain tub3, stronger effect = lower value 1.03 | S. cerevisiae deletion strains, locus YMR058W, strain fet3, stronger effect = lower value 1.03 | S. cerevisiae deletion strains, locus YMR078C, strain ctf18, stronger effect = lower value 1.02 | S. cerevisiae deletion strains, locus YMR125W, strain sto1, stronger effect = lower value 1.04 | S. cerevisiae deletion strains, locus YMR129W, stronger effect = lower value 1.02 | S. cerevisiae deletion strains, locus YMR205C, strain PFK2, stronger effect = lower value 1.04 | S. cerevisiae deletion strains, locus YMR223W, strain ubp8, stronger effect = lower value 1.05 | S. cerevisiae deletion strains, locus YMR231W, strain pep5, stronger effect = lower value 1.02 | S. cerevisiae deletion strains, locus YMR307W, strain GAS1, stronger effect = lower value 0.995 | S. cerevisiae deletion strains, locus YNL067W, strain RPL9B, stronger effect = lower value 1.01 | S. cerevisiae deletion strains, locus YNL071W, strain lat1, stronger effect = lower value 1.03 | S. cerevisiae deletion strains, locus YNL153C, strain GIM3, stronger effect = lower value 1.02 | S. cerevisiae deletion strains, locus YNL183C, strain NPR1, stronger effect = lower value 0.936 | S. cerevisiae deletion strains, locus YNL209W, strain ssb2, stronger effect = lower value 1.03 | S. cerevisiae deletion strains, locus YNL233W, strain BNI4, stronger effect = lower value 1.01 | S. cerevisiae deletion strains, locus YNL248C, strain rpa49, stronger effect = lower value 1.05 | S. cerevisiae deletion strains, locus YNL250W, strain rad50, stronger effect = lower value 1.03 | S. cerevisiae deletion strains, locus YNL271C, strain bni1, stronger effect = lower value 1.02 | S. cerevisiae deletion strains, locus YNL298W, strain CLA4, stronger effect = lower value 1.02 | S. cerevisiae deletion strains, locus YNL307C, strain MCK1, stronger effect = lower value 1.03 | S. cerevisiae deletion strains, locus YNL322C, strain KRE1 (second series), stronger effect = lower value 1.05 | S. cerevisiae deletion strains, locus YNR049C, strain mso1, stronger effect = lower value 1.05 | S. cerevisiae deletion strains, locus YNR052C, strain pop2, stronger effect = lower value 1.03 | S. cerevisiae deletion strains, locus YOL012C, strain htz1 1.07 | S. cerevisiae deletion strains, locus YOL147C, strain pex11, stronger effect = lower value 1.04 | S. cerevisiae deletion strains, locus YOR001W, strain rrp6, stronger effect = lower value 1.01 | S. cerevisiae deletion strains, locus YOR061W, strain CKA2, stronger effect = lower value 0.999 | S. cerevisiae deletion strains, locus YOR069W, strain VPS5, stronger effect = lower value 1.02 | S. cerevisiae deletion strains, locus YOR070C, strain gyp1, stronger effect = lower value 1.03 | S. cerevisiae deletion strains, locus YOR080W, strain dia2, stronger effect = lower value 1.04 | S. cerevisiae deletion strains, locus YOR083W, strain WHI5, stronger effect = lower value 1.06 | S. cerevisiae deletion strains, locus YOR106W, strain vam3, stronger effect = lower value 1.04 | S. cerevisiae deletion strains, locus YOR136W, strain idh2, stronger effect = lower value 1.02 | S. cerevisiae deletion strains, locus YOR144C, strain elg1, stronger effect = lower value 1.02 | S. cerevisiae deletion strains, locus YOR184W, strain ser1, stronger effect = lower value 1.02 | S. cerevisiae deletion strains, locus YOR231W, strain MKK1, stronger effect = lower value 0.956 | S. cerevisiae deletion strains, locus YOR265W, strain rbl2, stronger effect = lower value 1.02 | S. cerevisiae deletion strains, locus YOR270C, strain vph1, stronger effect = lower value 1 | S. cerevisiae deletion strains, locus YOR290C, strain snf2, stronger effect = lower value 0.974 | S. cerevisiae deletion strains, locus YOR316C, strain cot1, stronger effect = lower value 1.02 | S. cerevisiae deletion strains, locus YPL051W, strain arl3, stronger effect = lower value 1.04 | S. cerevisiae deletion strains, locus YPL078C, strain atp4, stronger effect = lower value 1.02 | S. cerevisiae deletion strains, locus YPL106C, strain sse1, stronger effect = lower value 1.07 | S. cerevisiae deletion strains, locus YPL240C, strain hsp82, stronger effect = lower value 1.03 | S. cerevisiae deletion strains, locus YPL256C, strain CLN2, stronger effect = lower value 0.986 | S. cerevisiae deletion strains, locus YPR119W, strain clb2, stronger effect = lower value 1.02 | S. cerevisiae deletion strains, locus YPR141C, strain kar3, stronger effect = lower value 1.03 | S. cerevisiae deletion strains, locus YPR163C, strain tif3, stronger effect = lower value 1.04 | S. cerevisiae deletion strains, locus YPR167C, strain met16, stronger effect = lower value 1.03 | S. cerevisiae deletion strains, strain wtn01, stronger effect = lower value 1.02 | S. cerevisiae strains, strain wild type, stronger effect = lower value 1.01
